Data as given in PubChem BioAssay (NCI).
Compounds without any hit were thinned out: in the full panel of roughly 79,000, 15% have a hit. Cut-off read from the data, not from the text of the source: active = growth inhibition above about 70%; inactive = the rest.

Tests used:
[1] = NCI Yeast Anticancer Drug Screen. Data for the rad50 strain (AID 155);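 note: 0% = growth of vehicle-only cultures of the same strain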; conditions: S. cerevisiae rad50 strain growth inhibition, active compounds read high; at 50.0 µM unless noted
In short: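 A DNA repair-deficient yeast mutant serves as the test organism; compound-induced growth inhibition is calculated against vehicle-treated cells.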

[2] = NCI Yeast Anticancer Drug Screen. Data for the mec2-1 strain (AID 157); conditions: S. cerevisiae mec2-1 strain, active compounds read high; at 50.0 µM unless noted
In short: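 mec2-1 yeast strain, carrying an alteration in DNA damage repair or cell cycle control, was exposed to compounds; growth inhibition was measured relative to vehicle-treated controls.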

[3] = NCI Yeast Anticancer Drug Screen. Data for the sgs1 mgt1 strain (AID 161);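 note: 0% = growth of cultures given vehicle only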; conditions: S. cerevisiae sgs1 mgt1 strain, active compounds read high; at 50.0 µM unless noted
In short: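 This yeast growth screen uses a strain with defined DNA-repair lesions; compound-treated growth is compared with vehicle-treated growth.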

[4] = NCI Yeast Anticancer Drug Screen. Data for the cln2 rad14 strain (AID 165);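 note: 0% = growth equal to vehicle treated cultures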; conditions: S. cerevisiae cln2 rad14 strain, active compounds read high; at 50.0 µM unless noted
In short: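 Yeast carrying cln2 and rad14 alterations (cell cycle control and DNA damage repair) were exposed to compounds. Growth inhibition was measured against vehicle-treated controls.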

[5] = NCI Yeast Anticancer Drug Screen. Data for the bub3 strain (AID 167); conditions: S. cerevisiae bub3 mutant strain, active compounds read high; at 50.0 µM unless noted
In short: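 Inhibition values come from growth of compound-treated mutant yeast normalised to vehicle-treated controls.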

[6] = NCI Yeast Anticancer Drug Screen. Data for the mlh1 rad18 strain (AID 175); conditions: S. cerevisiae mlh1 rad18 strain growth inhibition, active compounds read high; at 50.0 µM unless noted
In short: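 Growth inhibition of the yeast strain was measured after compound exposure and expressed relative to vehicle-treated controls. The strain carries defined defects in DNA damage repair.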

Measured: growth inhibition

CN1C(=O)N(c2cc(Cl)cc(Cl)c2)C(=N)C1=S
inactive: [1] 7.1% | [2] 1.75% | [3] 17.6% | [4] -3.1% | [5] 32.5% | [6] 37.5%

CCCCCCCCC(O)C#CC(O)CCCCCCCC (configuration not stated)
inactive: [1] -18% | [2] -20.9% | [3] -5.6% | [4] -12.9% | [5] -12.6% | [6] -8.85%

COc1ccc(CC2c3cc(OC)c(OC)cc3CC[N+]2(C)C)cc1OC (configuration not stated)
inactive: [1] -13.1% | [2] -20.8% | [3] 1.6% | [4] 10.9% | [5] -1.65% | [6] -46.4%

CCN(C(=O)c1ccc(C(=O)N(CC)c2cccc(C)c2)cc1)c1cccc(C)c1
inactive: [1] -24.4% | [2] -3.55% | [3] -9.85% | [4] 8.05% | [5] 6.15% | [6] -1.7%

Cc1nc2c(N)n[nH]c(=O)n2n1
inactive: [1] -20.9% | [2] -14.4% | [3] -19.2% | [4] -54% | [5] 7.15% | [6] -4.7%

O=C(CCl)NNC1=Nc2ccc(Cl)cc2SC1
inactive: [1] -2.2% | [2] -3.65% | [3] 8.55% | [4] 0.6% | [5] 5.8% | [6] 11.2%

CCN1CCC(O)C1 (configuration not stated)
inactive: [1] 18.6% | [2] -0.1% | [3] 19.2% | [4] 14.2% | [5] 26% | [6] 30.9%

Cc1ccc2cc(-c3ccccc3)[nH]c2c1
inactive: [1] -15.3% | [2] -11.2% | [3] -13.6% | [4] -13.4% | [5] -33.6% | [6] -55%

CC(C)(C)C(C(=O)O)C(=O)O
inactive: [1] 11.2% | [2] 8% | [3] 0.45% | [4] -7.4% | [5] 5.2% | [6] 13.6%

CC(=O)CC/C=C(\C)CC(C)C
inactive: [1] 17.4% | [2] 11.6% | [3] 2.85% | [4] 13.6% | [5] 9.8% | [6] 10.1%

C#CC1(O)C2CCc3cc(OC)ccc3C2CCC1(C)C(=O)OC (configuration not stated)
inactive: [1] 10.8% | [2] -0.2% | [3] 4.05% | [4] 6.85% | [5] -11.9% | [6] -11.6%

N#Cc1ccc2c(c1)-c1cc(C#N)ccc1C2c1ccccc1
inactive: [1] 8.95% | [2] -10.8% | [3] -3.45% | [4] -42.5% | [5] -4.8% | [6] -6.95%

C/C=C1\CC2C=CC1C2 (configuration not stated) (tested in a mixture with another compound)
inactive: [1] 5.35% | [2] -15.4% | [3] 3.25% | [4] 0.5% | [5] 11.6% | [6] 8.15%

N#CC1=C(N)OC(C2CC2)=C(C#N)C1c1ccco1 (configuration not stated)
inactive: [1] -9.75% | [2] -14.1% | [3] -11.1% | [4] 4.45% | [5] -24.8% | [6] -11.9%

CC(C)(CO)NCC(C)(C)[N+](=O)[O-]
inactive: [1] 8.5% | [2] 2.25% | [3] 14.6% | [4] -9.2% | [5] 6.95% | [6] 6.7%

Cc1nn2c(nnn2CCO)c1-c1ccccc1
inactive: [1] 10.7% | [2] -5.65% | [3] -15% | [4] -10.6% | [5] -25.4% | [6] 15.8%

CCC[C@@H]1C(=O)N=C(N)N1C(=O)OCc1ccccc1
inactive: [1] 18.6% | [2] 8.4% | [3] 7.75% | [4] 1.8% | [5] -5.8% | [6] 2.5%

O=C(c1ccc(Cl)cc1)c1ccc(OCCCOc2ccc(C(=O)c3ccc(Cl)cc3)cc2Cl)c(Cl)c1
inactive: [1] 9.55% | [2] -7.95% | [3] -2.35% | [4] -46.9% | [5] -20.3% | [6] 2.15%

CCCCCCCCCCCCNCCC(=O)O
inactive: [1] 25% | [2] -19% | [3] 42.1% | [4] 14.6% | [5] 50.5% | [6] 36.5%

Cc1nc(-c2ccc(Cl)cc2)cn2c1nc1ccccc12
inactive: [1] -5.5% | [2] -0.1% | [3] 8.2% | [4] -15.1% | [5] 47.5% | [6] -10.3%

O=C1NC(=O)C(Cc2ccccc2)(c2cccnc2)N1 (configuration not stated)
inactive: [1] -28.6% | [2] -17.7% | [3] -5.65% | [4] -36.1% | [5] -0.65% | [6] -22.2%

O=C1CN(C2OC(CO)C(O)C2O)C(=O)NC1=O (configuration not stated)
inactive: [1] 41.8% | [2] 14.2% | [3] 55.2% | [4] -11.2% | [5] 9.15% | [6] 24.4%
